40 sequences from the OligoGym collection can be followed below.
Further: reference of the scale not given here.

For one experiment, the target named is ETFB. Nature of the experiment: pooled miR-30 sensor sort-seq; sequence = guide strand. Particulars: shRNA.
For AAGAAATCCAGCTGTCATCTGC, the sensor-assay potency score (higher = more potent) worked out at 0.386.
Same read-out and setting: the value for TGGAGGTCAGGTCCACACCCAG was -1.98; that for TCCGTGACCACACCGGTCCTGT was -1.31; that for TTCTTGGCTTTCATGATGTTGG was -0.962.
The same measure, in the same setting: under TTTCAACTTGTCCCCCTCCAGC stands -1.21; under AAGCGTTCTGCTTCTGCTGGGG, -0.0454; under TTCTTCTTGGCTTTCATGATGT, -0.521.
AATCCAGCTGTCATCTGCCCTG: the sensor-assay potency score (higher = more potent) is -0.828.
In turn, TTGATCACCTCGATCTTCTTCT had a sensor-assay potency score (higher = more potent) of 0.521.
As to ACACTGATCACAGAGAGCTTGG, the sensor-assay potency score (higher = more potent) is -0.751.
For ACAGTCATCATCGATGGCCTGT, the sensor-assay potency score (higher = more potent) is -0.63.
With TCCACTTTCAACTTGTCCCCCT, the sensor-assay potency score (higher = more potent) was -0.169.
Turning to TCGGTCTGCACCCATGGCCAGG, the sensor-assay potency score (higher = more potent) was -1.71.
The same measure, in the same setting: under TCCCGCTCCACTTTCAACTTGT stands -0.247.
In the case of TTCTCCTTCTCTGCCAGCTTGG, the sensor-assay potency score (higher = more potent) was -1.27.
In the case of TCGTCTCCTGGCACTGTGCAGG, the sensor-assay potency score (higher = more potent) was -1.37.
As to ATCACCTCGATCTTCTTCTTCT, the sensor-assay potency score (higher = more potent) was -0.543.
For TCAGCTGTCACCACAGCTGGCA, the sensor-assay potency score (higher = more potent) was -0.558.
The same measure, in the same setting: under TCTGGTTACAGTCATCATCGAT stands -0.57; under TCTCCTTGAGCCGCACAGCCTC, -1.05; under TCGATCTTCTTCTTCTTGGCTT, -0.249.
TTCATGGAGTGCTTCACACCAT returned a sensor-assay potency score (higher = more potent) of 0.145.

In a further experiment the target is ETS1. The experiment is described as above. Particulars: shRNA.
ATAGCTAATGAAGTAATCCGAG: the sensor-assay potency score (higher = more potent) is -0.147.
As to ATCTGCACATTCCATATCCGGG, the sensor-assay potency score (higher = more potent) is -1.42.
Same read-out and setting: the value for TTTTGTCGTAATAGTAGCGTAG was -0.397.
Same read-out and setting: under TAGCTAATGAAGTAATCCGAGG stands -1.48; under TATCGTAGCTCTCTATGCTTTC, -0.783.
Still for that read-out and setting: under TTTGATAGCAAAGTAGTCATTC stands -0.303.
On to TTTCTTTGCTGCTTGGAGTTAA, for which the sensor-assay potency score (higher = more potent) is -0.637.
In the case of TGAGACATCATTTCTTTGCTGC, the sensor-assay potency score (higher = more potent) amounted to 0.679.
On to TAGTCCTCTGAGTCGAAGCTGT, for which the sensor-assay potency score (higher = more potent) is -0.809.
On the same count and under the same terms, under TTTTTGTCGTAATAGTAGCGTA stands -0.88; under TTTATCAGTGAGTAATTCCAGA, -0.449; under TGAAAGTAGCTTTTAATGCTTG, -0.0896.
In the case of TAGAGTGATAGGTAAATAGTTC, the sensor-assay potency score (higher = more potent) is -0.916.
Sequence TTCTGCAAGGTGTCTGTCTGGA showed a sensor-assay potency score (higher = more potent) of 0.532.
Regarding TAACTTGATATGGTTTCACATC, the sensor-assay potency score (higher = more potent) is -1.41.
On to TTTTCCGTCTTGATGATGGTGA, for which the sensor-assay potency score (higher = more potent) was -0.268.
Still for that read-out and setting: under AAGACTGACAGGATTTATCAGT stands -0.516; under TTGTTTGATAGCAAAGTAGTCA, -0.385.
